Laboratory results as given in PubChem BioAssay AID1159580 (chemical genetic matrix, 2015).
In all, about 5,500 compounds went through this assay and about 2,000 (36%) were called active. Another 18% or so got no clear call; they are omitted. Rule as the data show it: active = normalized growth mostly below about 0.91 (no sharp cut-off); inconclusive = no clear call, values can overlap the other calls; inactive = mostly above about 0.92. This is one part of the list.

Experiment: chemical genetic growth profiling, strain panel (AID 1159580);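 also: tested at 20 µM; growth read once vehicle control cultures reached saturation at 30 °C; 1 = growth at the plate median or of vehicle wells; lower values mean less growth of the strain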
Conditions: growth OD

Measured: normalized growth

O=C(NNC(=O)c1ccc[nH]1)Nc1cc(Cl)cc(Cl)c1
inactive: S. cerevisiae deletion strains, locus YAL013W, strain DEP1, hits give low values 1.01 | S. cerevisiae deletion strains, locus YBR229C, strain ROT2, hits give low values 1 | S. cerevisiae deletion strains, locus YDL101C, strain DUN1, hits give low values 0.991 | S. cerevisiae deletion strains, locus YDR150W, strain NUM1, hits give low values 0.994 | S. cerevisiae deletion strains, locus YEL061C, strain CIN8, hits give low values 0.996 | S. cerevisiae deletion strains, locus YGR078C, strain PAC10, hits give low values 1 | S. cerevisiae deletion strains, locus YGR229C, strain SMI1, hits give low values 1.02 | S. cerevisiae deletion strains, locus YHR030C, strain SLT2, hits give low values 1.07 | S. cerevisiae deletion strains, locus YHR087W, strain rtc3, hits give low values 1.02 | S. cerevisiae deletion strains, locus YJR043C, strain POL32, hits give low values 1.01 | S. cerevisiae deletion strains, locus YJR075W, strain HOC1, hits give low values 1.01 | S. cerevisiae deletion strains, locus YKL190W, strain CNB1, hits give low values 1.01 | S. cerevisiae deletion strains, locus YLR039C, strain RIC1, hits give low values 1.05 | S. cerevisiae deletion strains, locus YLR058C, strain SHM2 (second series), hits give low values 1.01 | S. cerevisiae deletion strains, locus YLR085C, strain ARP6, hits give low values 1.04 | S. cerevisiae deletion strains, locus YLR262C, strain YPT6, hits give low values 1.03 | S. cerevisiae deletion strains, locus YML094W, strain GIM5, hits give low values 0.992 | S. cerevisiae deletion strains, locus YMR219W, strain ESC1, hits give low values 1 | S. cerevisiae deletion strains, locus YMR263W, strain SAP30, hits give low values 1.02 | S. cerevisiae deletion strains, locus YNL128W, strain TEP1, hits give low values 1.03 | S. cerevisiae deletion strains, locus YNL153C, strain GIM3, hits give low values 0.988 | S. cerevisiae deletion strains, locus YNL298W, strain CLA4 (second series), hits give low values 1.05 | S. cerevisiae deletion strains, locus YNL322C, strain KRE1, hits give low values 0.996 | S. cerevisiae deletion strains, locus YNR030W, strain Alg12, hits give low values 1.01 | S. cerevisiae deletion strains, locus YOL006C, strain TOP1, hits give low values 1.08 | S. cerevisiae deletion strains, locus YPL055C, strain LGE1, hits give low values 1.02 | S. cerevisiae deletion strains, locus YPL241C, strain CIN2, hits give low values 0.922 | S. cerevisiae deletion strains, locus YPR135W, strain CTF4, hits give low values 1 | S. cerevisiae strains, strain wild type, hits give low values 1.02
